What all share (test): qHTS profiling for inhibitors of Plasmodium falciparum proliferation (AID 504749); also: nearly all actives have a fitted effect of over 60% in size
Holding throughout (settings): P. falciparum in erythrocytes, SYBR Green DNA, 72 h; series mostly up to 28.7 µM

In one experiment the test system is CP192. The essentials:
(§1)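 Each compound contacts P. falciparum-infected red blood cells for 72 h at 37 C; lysis buffer (Tris, EDTA, saponin, Triton X, SYBR Green I) is added and fluorescence measured next morning; values normalized to controls.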

A further experiment relates to CP194. In short, it runs like this:
as §1

Another experiment deals with CP201. The essentials:
as §1

For a further experiment, the system named is CP203. In short, it runs like this: as §1
The test system of another experiment is CP238. In short, it runs like this: as §1
The test system of another experiment is CP247. The essentials:
as §1

Another experiment concerns CP250. In short, it runs like this: as §1
For a further experiment, the system named is CP262. In short, it runs like this:
as §1

In a further experiment the test system is C2A. In short, it runs like this: as §1
The subject of another experiment is CP191. The essentials: as §1
For the next experiment, the system named is CP260. In short, it runs like this: as §1
A further experiment deals with CP185. The essentials:
as §1

The subject of a further experiment is CP211. In short, it runs like this:
as §1

Another experiment deals with CP252. In short, it runs like this:
as §1

Another experiment relates to CP256. The essentials:
as §1

In another experiment the test system is ATS95. In short, it runs like this:
as §1

The subject of the next experiment is CP265. The essentials:
as §1

In another experiment the test system is CP217. In short, it runs like this:
as §1

The next experiment has as its system CP215. The essentials: as §1

In PubChem BioAssay (NCATS) one finds Potency data, which are given here for seven compounds.

Records with an inconclusive call do not appear. Calls of active or inactive are those of the source. Calls follow the shape of the dose curve; as a rule, active = well fitted inhibition curve with a large enough effect; inconclusive = small, poorly fitted or top-dose-only effect; inactive = flat fitted curve, though single readings scatter.
Potency is read from the fitted curve at half-maximal effect.

`CN1CCN(c2c(F)cc3c(=O)c(C(=O)O)cn4c3c2SCC4)CC1`: the Potency entry in the experiment on CP192, with CP194, in the experiment with CP201, in the experiment on CP203, in the experiment on CP238 and in the experiment on CP247 was “inactive” each time. Further, the Potency result in the experiment on CP250 and in the experiment on CP262 was “inactive” throughout.

In the case of `CCN(CC)CCOc1ccccc1C(=O)CCc1ccccc1`, the Potency entry in the experiment with C2A, in the experiment on CP191, in the experiment on CP192, in the experiment with CP250, in the experiment on CP260 and in the experiment with CP262 was “inactive” throughout.

As for `CN1CCN(C2=Nc3ccccc3Sc3ccc(Cl)cc32)CC1`, the Potency result with C2A, in the experiment on CP185, with CP192, in the experiment on CP211, in the experiment on CP238 and in the experiment with CP247 was “inactive” throughout. Also, the Potency entry with CP250, in the experiment with CP252 and in the experiment with CP256 was “inactive” in each case.

For `NC1CCN(c2nc3c(cc2F)c(=O)c(C(=O)O)cn3-c2ccc(F)cc2F)C1` (centres undefined), the Potency entry with CP192, in the experiment on CP247 and in the experiment with CP250 was “inactive” throughout.

On to `CC1CCc2c(N3CCC(O)CC3)c(F)cc3c(=O)c(C(=O)O)cn1c23` (centres undefined), for which the Potency entry in the experiment on ATS95, in the experiment on C2A, with CP192, in the experiment on CP194, with CP201 and in the experiment with CP211 was “inactive” throughout. In addition, the Potency entry with CP250, in the experiment on CP256 and in the experiment on CP265 was “inactive” throughout. Moreover, in the experiment on CP260, the Potency was 12.6 µM (active).

`CO[C@]12C[C@@H](COC(=O)c3cncc(Br)c3)CN(C)[C@@H]1Cc1cn(C)c3cccc2c13`: the Potency entry in the experiment on CP185, with CP192, with CP194, in the experiment on CP201, in the experiment on CP211 and with CP217 was “inactive” in each case. Further, the Potency result in the experiment on CP250, in the experiment with CP252, in the experiment with CP256 and with CP265 was “inactive” in each case.

For the compound `CC(C)(C)CC(C)(C)c1ccc(O)c(-n2nc3ccccc3n2)c1`, the Potency result in the experiment on CP192, in the experiment with CP194, with CP201, in the experiment with CP203, in the experiment on CP211 and in the experiment on CP215 was “inactive” in each case. Further, the Potency result in the experiment with CP262 is “inactive”. Also, the Potency in the experiment with CP247 was 11.2 µM (active).
